Potency and affinity values are given separately.
Legend:
[1] = system: Staphylococcus aureus; settings: Concentration 32 ug.mL-1; ASSAY_TEST Inhibition of Bacterial Growth; detection method Absorption (OD600); MEDIA CAMHB; plate type 384well; NBS; CORNING #3640; time 18 hr
[2] = system: Escherichia coli; settings: Concentration 32 ug.mL-1; ASSAY_TEST Inhibition of Bacterial Growth; detection method Absorption (OD600); MEDIA CAMHB; plate type 384well; NBS; CORNING #3640; time 18 hr

SMILES	Inhibition [1] [%]	Inhibition [2] [%]
CC(=O)O[C@H]1C[C@@]2(C)C(C[C@@H](O)C3[C@@]4(C)CC[C@@H](O)[C@@H](C)C4CC[C@@]32C)/C1=C(\CCC=C(C)C)C(=O)Oc1ccc(CCO[N+](=O)[O-])cc1 (some centres not stated)	23.19	-3.14
CC(=O)O[C@H]1C[C@@]2(C)C(C[C@@H](O)C3[C@@]4(C)CC[C@@H](OC(=O)c5ccccc5C(=O)Nc5cccc(N)c5)[C@@H](C)C4CC[C@@]32C)/C1=C(\CCC=C(C)C)C(=O)OCc1ccccc1 (some centres not stated)	1.65	-0.14
CC(=O)O[C@H]1C[C@@]2(C)C(CC(=O)C3[C@@]4(C)CC[C@@H](OC(=O)CCCCO[N+](=O)[O-])[C@@H](C)C4CC[C@@]32C)/C1=C(\CCC=C(C)C)C(=O)OCc1ccccc1 (some centres not stated)	9.81	-0.69
CC(=O)O[C@H]1C[C@@]2(C)C(C[C@@H](O)C3[C@@]4(C)CC[C@@H](OC(=O)C(C)N)[C@@H](C)C4CC[C@@]32C)/C1=C(\CCC=C(C)C)C(=O)OCc1ccccc1 (some centres not stated)	32.79	-12.12
CC(=O)O[C@H]1C[C@@]2(C)C(CC(=O)C3[C@@]4(C)CC[C@@H](OC(=O)CCCCCO[N+](=O)[O-])[C@@H](C)C4CC[C@@]32C)/C1=C(\CCC=C(C)C)C(=O)OCc1ccccc1 (some centres not stated)	5.71	-2.8
CC(=O)O[C@H]1C[C@@]2(C)C(C[C@@H](O)C3[C@@]4(C)CC[C@@H](OC(=O)CCCCO[N+](=O)[O-])[C@@H](C)C4CC[C@@]32C)/C1=C(\CCC=C(C)C)C(=O)OCc1ccccc1 (some centres not stated)	9.5	-4.08

Reference: ChEMBL document CHEMBL4513152, “CO-ADD screening of Yantai University (China) compounds”
